Sampled rows, rich in hits. Any-hit rate of the full collection: about 4%.
NLRP3 yeast inh: inhibitors of NALP3 inflammasome in yeast. Yeast reconstituted NLRP3/ASC/caspase-1, beta-gal luminescence, 24 h. inhibition, % at 10 µM. 330,000 tested, 0.39% active. AID 2825;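 active means inhibition of 50% or more; inactive means inhibition below 50%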
NALP1 yeast inh: blocks the NALP1 inflammasome reconstituted in yeast. S. cerevisiae NALP1/ASC/caspase-1 growth, X-gal OD620, 72 h. inhibition, % at 10 µM. 280,000 tested, 0.61% active. AID 2071; in the data active means inhibition mostly above about 24%, no sharp cut-off; inactive means mostly below about 32%
TIM10 inh: inhibits growth of TIM10 yeast strain; S. cerevisiae TIM10 strain growth, BacTiter-Glo luminescence, 24 h; inhibition, % at 10 µM; 330,000 tested, 1.4% active;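 active means inhibition of 40% or more at the single tested concentration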;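 further: wild-type TIM10 isogenic control strain grown at permissive 25 °C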
tim10-1 inh: tim10-1 yeast growth inhibition; S. cerevisiae tim10-1 ts strain growth, BacTiter-Glo, 24 h; inhibition, % at 20 µM; 330,000 tested, 2.2% active;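 active means inhibition of at least 40%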;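 further: mutant grown at 25 °C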
tim23-1 inh: tim23-1 yeast growth inhibition | 330,000 tested, 1.3% active | AID 463212 | S. cerevisiae tim23-1 growth, BacTiter-Glo luminescence, 24 h | inhibition, % at 20 µM;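 active means growth inhibition of the mutant yeast at or above 50%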;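 further: temperature-sensitive mutant grown at 25 °C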
tim23-1 conf: confirmation of tim23-1 mutant yeast growth inhibitors; shares compounds with tim23-1 inh; S. cerevisiae tim23-1 growth, BacTiter-Glo luminescence, 24 h; inhibition, % at 20 µM; 4,400 tested, 83% active; AID 463218;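 active means inhibition above about 39% in either of two replicate wells at 20 µM, limit read from the data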;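 further: temperature-sensitive tim23-1 mutant grown at 25 °C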
Each line names hits and unclear results; the compound was inactive in the other large screens (follow-up assays come after a bar, where shown).

FC(F)(F)c1ccccc1/C=N/n1c(COc2ccccc2)n[nH]c1=S	tim23-1 inh 50 | tim23-1 conf inactive
O=C1NN=C(c2ccc(Cl)cc2)CC1c1cccc(Br)c1 (stereo not drawn)	tim23-1 inh 53 | tim23-1 conf 59
Cc1ccc2c(c1)c1c3n2CCCNC3CCC1 (stereo not drawn)	none
CC(C)N(Cc1ccccc1)S(=O)(=O)N(C)C	tim23-1 inh 76 | tim23-1 conf inactive
Cc1ccc(CNCC(=O)Nc2ccc(N3CCOCC3)cc2)cc1	none
O=C(Nc1cccc(N=Cc2cc(Cl)cc(Br)c2O)c1)c1ccco1	tim23-1 inh 78 | tim23-1 conf 90
CN(C)CCCNS(=O)(=O)c1cc(Cl)ccc1Cl	none
Cc1cc(C)c(CN2CCN(C(=O)Cn3cnc(C(=O)Nc4ccc(C)c(C)c4)n3)CC2)c(C)c1	none (no result: NLRP3 yeast inh, NALP1 yeast inh)
Cc1csc2nc(O)c(C(=O)NCCCc3ccccc3)c(=O)n12	tim23-1 inh 73 (no result: NALP1 yeast inh) | tim23-1 conf 53
CCOc1cc(/C=C2\C(=O)ON=C2C)ccc1OCc1ccccc1	tim23-1 inh 51 | tim23-1 conf 41
O=C(Nc1nc(-c2ccc(Cl)s2)cs1)c1ccco1	tim23-1 inh 62 | tim23-1 conf 67
COc1ccccc1[C@H]1C(c2ccc(F)cc2)=NN(c2ccccc2)[C@@H]1CO	tim23-1 inh 55 (no result: NLRP3 yeast inh, NALP1 yeast inh) | tim23-1 conf inactive
CCc1ccc2nc(SCC(=O)Nc3nnc(C)s3)c(C)cc2c1	tim23-1 inh 58 | tim23-1 conf inactive
COc1ccc(-c2cn(-c3ccccc3)nc2C(=O)O)cc1OC	none
COc1ccccc1NC(=O)c1cccc(NC(=O)c2ccco2)c1	tim23-1 inh 57 | tim23-1 conf 45
Cc1ccc(-c2nc3c(c(=O)c4ccccc4n3C)c(=O)n2Cc2ccco2)cc1	tim23-1 inh 53 | tim23-1 conf 46
Cc1cccc(Nc2nc(N)c([N+](=O)[O-])c(N3CCN(C)CC3)n2)c1	none
c1ccc(-c2nc3ccccc3[nH]2)cc1	tim23-1 inh 50 | tim23-1 conf 46
Cc1cccc(C)c1NC(=O)CNC(=O)c1c(-c2ccccc2)noc1C	none (no result: NALP1 yeast inh)
O=C1NC(=O)/C(=C\c2ccc(O)cc2O)S1	none
CC(=O)N1CCOc2ccc(S(=O)(=O)NCc3ccc(C)cc3)cc21	none
Cc1ccc(C2=N/C(=C\c3cccs3)C(=O)N2Nc2ccccc2)cc1	none
COC(=O)c1ccc(NC(=O)CSc2nc(=O)n3cccc(C)c3n2)cc1	tim23-1 inh 72 (no result: NALP1 yeast inh) | tim23-1 conf 53
CC(C)NC1=C(Cl)C(=O)c2ccccc2C1=O	tim23-1 inh 55 | tim23-1 conf 45
CCCN1C(=O)C(Cc2nc3ccccc3c(=O)n2-c2ccccc2)c2ccccc21 (stereo not drawn)	tim23-1 inh 51 | tim23-1 conf 49
CCOC(=O)Nc1ccc(C(=O)/C=C/c2ccccc2)cc1	tim23-1 inh 58 | tim23-1 conf inactive
Cc1ccccc1/C=C1\Oc2ccccc2C1=O	tim23-1 inh 54 (no result: NALP1 yeast inh) | tim23-1 conf 57
COc1ccccc1/C=C(/C#N)C(=O)O	none (no result: NLRP3 yeast inh, TIM10 inh, tim10-1 inh, tim23-1 inh)
CCOc1ccccc1C(=O)N1c2ccccc2Sc2ccccc21	tim23-1 inh 51 | tim23-1 conf 42
O=C(/C=C/c1ccc(Cl)cc1)c1ccc([N+](=O)[O-])o1	tim23-1 inh 60 (no result: NALP1 yeast inh) | tim23-1 conf inactive
O=C1NC(c2ccccc2Cl)=N/C1=C/c1ccco1	tim23-1 inh 53 | tim23-1 conf inactive
Cc1ccc(/C=C/C(=O)c2ccccc2O)cc1	none
Nc1nc(-c2ccc(NC(=O)c3ccco3)cc2)cs1	tim23-1 inh 56 | tim23-1 conf 70
O=C(COc1cc2oc(=O)c3c(c2cc1Cl)CCCC3)N1C[C@H]2C[C@@H](C1)c1cccc(=O)n1C2	none
COc1cccc(NC(=O)Nc2nc(SC)ns2)c1	none
O=C(Nc1ccc(Cl)c(Cl)c1)OCCNC(=O)c1ccncc1	none
CCOc1ccc(OCCSc2nc(N)cc(=O)[nH]2)cc1	none
Cc1ccc(-c2nn(CCC(N)=O)c(=O)c3ccccc23)cc1	none
CN(C)c1ccc(C(C[N+](=O)[O-])c2c(N)n(C)c(=O)n(C)c2=O)c(F)c1C#N (stereo not drawn)	none
Cc1ccc(OC(=O)c2ccncc2)c(C)c1	none

High-throughput results deposited in PubChem by Sanford-Burnham Center for Chemical Genomics.
